Outcome and AC50 data for eight compounds are collected here from PubChem BioAssay (EPA / NIEHS).

For experiment [1], the target named is human Sirtuin 2 (SIRT2), SIRT2 (gene 22933) (UniProt Q8IXJ6). Description: NVS_ENZ_hSIRT2: NovaScreen (NVS) Enzymatic Assay for human Sirtuin 2 (SIRT2) (AID 2283217). The gist of the method: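 Single-point duplicate screen at 25 uM, then concentration-response (max 50 uM) for chemicals passing threshold. Enzyme activity of recombinant human SIRT2 measured after 1 hr by fluorescence with mobility-shift separation of product; DMSO baseline.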
Chain of human Sirtuin 2 (SIRT2), SIRT2 (gene 22933) (Q8IXJ6 whole entry, looked up): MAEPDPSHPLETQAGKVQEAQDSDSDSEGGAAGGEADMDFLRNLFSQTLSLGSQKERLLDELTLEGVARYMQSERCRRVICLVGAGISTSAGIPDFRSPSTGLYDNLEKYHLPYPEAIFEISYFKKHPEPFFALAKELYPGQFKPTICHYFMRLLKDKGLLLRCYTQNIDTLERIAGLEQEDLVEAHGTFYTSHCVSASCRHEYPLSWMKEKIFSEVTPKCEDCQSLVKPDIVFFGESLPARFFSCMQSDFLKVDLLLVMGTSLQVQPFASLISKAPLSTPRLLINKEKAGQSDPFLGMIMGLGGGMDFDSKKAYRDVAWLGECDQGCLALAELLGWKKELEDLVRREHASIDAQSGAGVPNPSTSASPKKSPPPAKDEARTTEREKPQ

Experiment [2] concerns the target human Sirtuin 1 (SIRT1), SIRT1 (gene 23411) (UniProt Q96EB6). Description: NVS_ENZ_hSIRT1: NovaScreen (NVS) Enzymatic Assay for human Sirtuin 1 (SIRT1) (AID 2283219). In a few lines:
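Cell-free recombinant SIRT1 with a fluorescent substrate; substrate and product separated by electrophoretic mobility shift and read by fluorescence intensity, 1 h after dosing. Primary screen at 25 uM in duplicate; hits re-run in concentration-response up to 50 uM, relative to DMSO.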

Experiment [3] concerns the target human Vascular Endothelial Growth Factor Receptor 1 (VEGFR1), FLT1 (gene 2321) (UniProt P17948). Description: NVS_ENZ_hVEGFR1: NovaScreen (NVS) Enzymatic Assay for human Vascular Endothelial Growth Factor Receptor 1 (VEGFR1) (AID 2283226). The gist of the method:
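Kinase activity of recombinant human VEGFR1 was read by fluorescence after electrophoretic separation of product from substrate, 1 h post-dosing; initial duplicate single-point testing at 25 uM, followed by concentration-series follow-up, with DMSO as baseline.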

The target of experiment [4] is human Vascular Endothelial Growth Factor Receptor 3 (VEGFR3), FLT4 (gene 2324) (UniProt P35916). Description: NVS_ENZ_hVEGFR3: NovaScreen (NVS) Enzymatic Assay for human Vascular Endothelial Growth Factor Receptor 3 (VEGFR3) (AID 2283229). The gist of the method:
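Chemicals first run in duplicate at 25 uM, with actives re-tested in concentration series to a top of 50 uM. Recombinant VEGFR3 activity measured after 1 h via fluorescence with mobility-shift product separation; inhibition fitted relative to DMSO.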

The target in experiment [5] is human Vascular Endothelial Growth Factor Receptor 2 (VEGFR2), KDR (gene 3791) (UniProt P35968). Description: NVS_ENZ_hVEGFR2: NovaScreen (NVS) Enzymatic Assay for human Vascular Endothelial Growth Factor Receptor 2 (VEGFR2) (AID 2283230). In a few lines:
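Cell-free recombinant VEGFR2 kinase, fluorescent substrate with electrophoretic mobility-shift separation; read 1 h after dosing. Screened at 25 uM in duplicate, hits to concentration-response up to 50 uM; loss-of-signal versus DMSO.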

The target in experiment [6] is rabbit Imidazoline 2 Central (I2C), CKB (gene 100009085) (UniProt P00567). Description: NVS_ENZ_rabI2C: NovaScreen (NVS) Enzymatic Assay for rabbit Imidazoline 2 Central (I2C) (AID 2283228). The gist of the method: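 Rabbit brain membranes, cell-free; readout by filter-based scintillation counting 1.5 hours after dosing, loss of signal vs DMSO. Initial duplicate test at 25 uM, then concentration-response with 50 uM top concentration.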
Chain of rabbit Imidazoline 2 Central (I2C), CKB (gene 100009085) (P00567 whole entry, looked up): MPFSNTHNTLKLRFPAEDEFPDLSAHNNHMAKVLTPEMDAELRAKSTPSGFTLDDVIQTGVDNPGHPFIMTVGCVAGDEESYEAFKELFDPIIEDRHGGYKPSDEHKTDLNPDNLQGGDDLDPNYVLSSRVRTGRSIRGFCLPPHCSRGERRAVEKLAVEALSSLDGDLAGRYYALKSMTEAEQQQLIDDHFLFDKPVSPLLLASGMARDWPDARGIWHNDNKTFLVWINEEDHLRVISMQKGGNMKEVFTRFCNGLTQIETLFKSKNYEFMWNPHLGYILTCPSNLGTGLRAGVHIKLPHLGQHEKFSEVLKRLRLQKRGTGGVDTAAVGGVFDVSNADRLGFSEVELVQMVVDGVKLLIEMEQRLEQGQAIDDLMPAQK

Experiment [7] addresses human Sirtuin 3 (SIRT3), SIRT3 (gene 23410) (UniProt Q9NTG7). In words: NVS_ENZ_hSIRT3: NovaScreen (NVS) Enzymatic Assay for human Sirtuin 3 (SIRT3) (AID 2283222). In a few lines: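 Cell-free enzyme assay with recombinant protein and fluorescent substrate, product separated by electrophoretic mobility shift; read 1 hour after dosing. Screened in duplicate at 25 uM, then singleton concentration-response up to 50 uM; loss of signal versus DMSO.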

Each structure is given as a SMILES string. Records with an inconclusive call do not appear. Active and inactive are the calls of the source. Rule for the calls: active = hit-call score of the fitted dose curve at least 0.9, where 1 is the maximum; inconclusive = response in the unintended direction; inactive = score below 0.9.

A word on the AC50: it is the concentration giving half of the maximal activity seen.

Chain of human Sirtuin 1 (SIRT1), SIRT1 (gene 23411) (Q96EB6 whole entry, looked up): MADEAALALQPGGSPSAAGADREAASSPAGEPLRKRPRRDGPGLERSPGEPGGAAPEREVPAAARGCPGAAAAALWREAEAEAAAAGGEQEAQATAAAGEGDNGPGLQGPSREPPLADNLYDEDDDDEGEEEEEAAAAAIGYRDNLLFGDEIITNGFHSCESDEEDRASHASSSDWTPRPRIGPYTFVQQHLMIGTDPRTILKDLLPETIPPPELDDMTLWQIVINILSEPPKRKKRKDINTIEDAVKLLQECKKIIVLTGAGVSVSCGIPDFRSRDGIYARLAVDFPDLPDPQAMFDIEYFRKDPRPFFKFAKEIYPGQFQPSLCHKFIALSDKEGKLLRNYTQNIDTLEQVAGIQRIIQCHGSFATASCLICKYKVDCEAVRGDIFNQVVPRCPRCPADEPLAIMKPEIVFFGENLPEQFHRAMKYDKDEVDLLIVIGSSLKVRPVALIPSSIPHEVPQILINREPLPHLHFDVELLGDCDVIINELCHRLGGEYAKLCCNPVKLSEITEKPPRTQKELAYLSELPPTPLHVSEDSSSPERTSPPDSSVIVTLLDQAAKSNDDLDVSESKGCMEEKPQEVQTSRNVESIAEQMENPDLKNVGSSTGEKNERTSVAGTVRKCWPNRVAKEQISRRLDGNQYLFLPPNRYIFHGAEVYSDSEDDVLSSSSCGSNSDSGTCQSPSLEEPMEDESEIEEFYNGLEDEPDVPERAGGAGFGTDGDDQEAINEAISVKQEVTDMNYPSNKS
Chain of human Vascular Endothelial Growth Factor Receptor 3 (VEGFR3), FLT4 (gene 2324) (P35916 whole entry, looked up): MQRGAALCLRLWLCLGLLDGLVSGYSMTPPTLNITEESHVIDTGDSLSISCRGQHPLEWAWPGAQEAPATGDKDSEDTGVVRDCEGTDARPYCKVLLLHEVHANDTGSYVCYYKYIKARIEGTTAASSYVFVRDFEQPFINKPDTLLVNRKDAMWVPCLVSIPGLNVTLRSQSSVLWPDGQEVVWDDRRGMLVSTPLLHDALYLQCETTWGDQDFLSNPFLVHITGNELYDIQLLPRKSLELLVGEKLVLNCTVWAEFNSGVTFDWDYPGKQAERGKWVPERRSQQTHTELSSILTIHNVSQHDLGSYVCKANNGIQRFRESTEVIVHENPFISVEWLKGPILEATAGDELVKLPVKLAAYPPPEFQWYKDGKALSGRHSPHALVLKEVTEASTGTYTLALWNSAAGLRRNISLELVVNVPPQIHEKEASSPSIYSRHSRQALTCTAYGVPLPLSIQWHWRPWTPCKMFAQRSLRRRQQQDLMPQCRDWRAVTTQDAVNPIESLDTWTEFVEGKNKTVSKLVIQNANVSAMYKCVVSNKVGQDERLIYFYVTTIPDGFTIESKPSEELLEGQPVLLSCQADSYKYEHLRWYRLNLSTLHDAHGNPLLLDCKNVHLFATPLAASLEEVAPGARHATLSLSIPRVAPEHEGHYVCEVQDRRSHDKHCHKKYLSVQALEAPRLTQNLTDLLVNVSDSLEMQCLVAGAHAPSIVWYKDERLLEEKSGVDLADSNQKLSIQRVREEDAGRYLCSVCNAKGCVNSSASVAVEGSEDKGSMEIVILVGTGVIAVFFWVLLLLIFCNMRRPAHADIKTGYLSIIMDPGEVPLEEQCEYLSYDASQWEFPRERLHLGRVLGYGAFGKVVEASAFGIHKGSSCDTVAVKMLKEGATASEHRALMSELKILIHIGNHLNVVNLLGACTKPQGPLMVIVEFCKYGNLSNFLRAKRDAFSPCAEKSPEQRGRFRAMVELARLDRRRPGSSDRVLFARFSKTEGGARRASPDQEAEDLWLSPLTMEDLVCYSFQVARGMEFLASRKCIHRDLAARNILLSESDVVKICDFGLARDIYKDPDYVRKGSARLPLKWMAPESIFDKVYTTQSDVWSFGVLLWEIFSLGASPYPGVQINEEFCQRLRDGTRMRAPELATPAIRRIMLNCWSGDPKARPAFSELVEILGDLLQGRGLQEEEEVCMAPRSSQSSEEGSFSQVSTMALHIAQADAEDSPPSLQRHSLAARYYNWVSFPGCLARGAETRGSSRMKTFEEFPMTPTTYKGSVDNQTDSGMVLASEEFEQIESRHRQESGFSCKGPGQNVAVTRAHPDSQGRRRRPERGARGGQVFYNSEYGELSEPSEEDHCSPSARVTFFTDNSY
Chain of human Sirtuin 3 (SIRT3), SIRT3 (gene 23410) (Q9NTG7 whole entry, looked up): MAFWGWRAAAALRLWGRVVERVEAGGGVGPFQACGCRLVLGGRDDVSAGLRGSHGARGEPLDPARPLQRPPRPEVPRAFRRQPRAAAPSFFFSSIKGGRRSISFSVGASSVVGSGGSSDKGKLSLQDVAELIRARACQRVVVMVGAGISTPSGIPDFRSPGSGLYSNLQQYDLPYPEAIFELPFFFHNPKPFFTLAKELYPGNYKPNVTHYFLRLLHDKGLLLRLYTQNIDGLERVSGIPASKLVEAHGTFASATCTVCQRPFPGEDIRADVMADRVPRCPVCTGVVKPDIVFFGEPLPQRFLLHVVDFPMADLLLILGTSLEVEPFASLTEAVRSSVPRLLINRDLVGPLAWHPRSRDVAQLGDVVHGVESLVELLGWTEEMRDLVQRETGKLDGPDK
Chain of human Vascular Endothelial Growth Factor Receptor 1 (VEGFR1), FLT1 (gene 2321) (P17948 whole entry, looked up): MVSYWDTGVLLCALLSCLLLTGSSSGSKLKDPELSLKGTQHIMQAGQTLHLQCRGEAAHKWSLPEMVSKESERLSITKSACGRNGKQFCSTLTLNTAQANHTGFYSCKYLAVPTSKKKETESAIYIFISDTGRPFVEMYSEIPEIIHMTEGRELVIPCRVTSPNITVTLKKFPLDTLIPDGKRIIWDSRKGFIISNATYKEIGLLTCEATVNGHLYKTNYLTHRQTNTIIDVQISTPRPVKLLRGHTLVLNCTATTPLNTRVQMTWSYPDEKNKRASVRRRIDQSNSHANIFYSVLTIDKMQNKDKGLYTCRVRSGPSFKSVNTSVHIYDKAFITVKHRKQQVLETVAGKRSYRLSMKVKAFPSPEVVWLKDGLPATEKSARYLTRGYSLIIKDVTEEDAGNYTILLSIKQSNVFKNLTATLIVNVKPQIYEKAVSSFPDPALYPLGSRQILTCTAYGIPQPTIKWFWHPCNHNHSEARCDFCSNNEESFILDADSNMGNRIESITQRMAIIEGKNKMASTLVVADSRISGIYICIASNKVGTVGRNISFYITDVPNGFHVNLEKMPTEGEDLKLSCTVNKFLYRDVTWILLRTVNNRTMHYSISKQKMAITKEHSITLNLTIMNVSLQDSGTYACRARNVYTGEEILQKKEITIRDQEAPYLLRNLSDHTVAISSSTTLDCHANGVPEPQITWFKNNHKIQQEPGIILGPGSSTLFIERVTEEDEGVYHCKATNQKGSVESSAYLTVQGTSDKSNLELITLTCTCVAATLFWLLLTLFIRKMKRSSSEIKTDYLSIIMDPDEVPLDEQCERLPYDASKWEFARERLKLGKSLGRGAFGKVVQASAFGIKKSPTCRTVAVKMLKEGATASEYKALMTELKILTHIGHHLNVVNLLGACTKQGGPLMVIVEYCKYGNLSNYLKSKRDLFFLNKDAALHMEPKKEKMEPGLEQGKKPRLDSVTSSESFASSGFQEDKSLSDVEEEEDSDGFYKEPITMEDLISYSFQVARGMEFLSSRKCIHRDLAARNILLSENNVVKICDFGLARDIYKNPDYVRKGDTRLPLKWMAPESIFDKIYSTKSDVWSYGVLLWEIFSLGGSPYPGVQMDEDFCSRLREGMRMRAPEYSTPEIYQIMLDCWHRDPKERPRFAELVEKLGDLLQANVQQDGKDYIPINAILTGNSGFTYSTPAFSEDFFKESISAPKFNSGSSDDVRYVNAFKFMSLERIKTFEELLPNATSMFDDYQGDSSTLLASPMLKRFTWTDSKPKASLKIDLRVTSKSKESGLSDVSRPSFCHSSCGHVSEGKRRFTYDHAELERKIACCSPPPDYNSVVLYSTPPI

For `Cc1ccc(N)cc1O`, the compound was classed as inactive in experiment [1], in experiment [2], in experiment [3], in experiment [4] and in experiment [5]. `Nc1ccc(Nc2ccccc2)cc1`: the AC50 in experiment [6] was 4.76 µM (active). Take `CNCc1ccc(NC(=O)c2c[nH]c3c2C(=O)CCC3)cc1`: in experiment [2], the result was inactive. Consider `Nc1cccc(N)c1`, for which the compound was classed as inactive in experiment [2]. Consider `CC1(C)C(=O)N(Br)C(=O)N1Br`, for which the result in experiment [7] was inactive.

Turning to `Oc1ccc2c(c1)-c1ccccc1C2`, in experiment [2], the result was inactive. Regarding `CC(O)CN(CCN(CC(C)O)CC(C)O)CC(C)O` (configuration not stated), the compound was called inactive in experiment [4]. Same read-out and setting: in the case of `COC(=O)c1c(Cl)c(Cl)c(C(=O)OC)c(Cl)c1Cl` it was “inactive”.
